Assay results reported in ChEMBL document CHEMBL1201862, “PubChem BioAssay data set” (2004).
Out of some 18,000 compounds screened, about 750 (4.2%) were called active. Roughly 13% stayed inconclusive and do not appear here. The rule behind the calls is not given here. Many of the other results were omitted from the sample, so actives are more common in it than they were.

assay: qHTS for Inhibitors of binding or entry into cells for Lassa Virus.

SMILES | Potency
CC12C(=O)OC(=O)C1(C)C1CCC2O1 (stereo unspecified) | 562 µM (active)
